MCF10A rereplic: inducers of DNA re-replication in MCF 10A breast cells. 350,000 compounds, 2.9% hits. Potency, µM (series often up to 46.1 µM), for the others: top-dose activity, positive = re-replication, most hits filed as activators. MCF 10A DNA re-replication, Hoechst nuclear intensity, 48 h; also: % of control where 0% means no effect; nearly all actives have a fitted effect of over 50% in size
PINK1 modulator: changes PINK1 expression | Potency, µM (doses to about 76.6 µM), without a hit: top-dose activation (PINK1 increase), actives largely listed as activators | PINK1 immunofluorescence, high-content cytometry, 24 h | 410,000 compounds, 0.2% hits; active = well fitted activation curve with a large enough effect; inconclusive = small, poorly fitted or top-dose-only effect; cell line not stated here; also: % of control where 0% means no effect; nearly all actives have a fitted effect of over 65% in size
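Cells are seeded, rested 12 hours, then given compound at five concentrations or DMSO for 24 hours. After fixation, blocking and antibody staining, PINK1 amount and mitochondrial localization are scored; CCCP serves as control.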
SW480 rerep: DNA re-replication induction in SW480 cells | SW480 DNA re-replication, Hoechst DNA content imaging, 48 h | AID 624297 | 340,000 compounds, 1.8% hits | Potency, µM (highest dose often 46.1 µM), inactives show top-dose re-replication activation, most hits filed as activators; also: % of control where 0% means no effect; nearly all actives have a fitted effect of over 55% in size
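Cells (250 per well) received 23 nL compound or DMSO by pin tool and were kept 48 hr at 37 C, 5% CO2. Nuclei were then stained with Hoechst for 40 min and scanned for DNA content.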
KB-V1 MDR tox: KB-V1 MDR subline cytotoxicity; KB-V1 MDR cells viability, CellTiter-Glo, 72 h; Potency, µM (highest dose often 46.1 µM), actives largely listed as cytotoxic; 400,000 compounds, 3.4% hits; also: % is scaled to controls: 0 for no effect and ±100 for the full control effect; nearly all actives have a fitted effect of over 60% in size
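Cytotoxicity via CellTiter-Glo luminescence after 72 h compound exposure at 37 degrees C. Cells: drug-selected KB-V1 line, DMEM phenol-red free plus 10% FBS. Compounds tested at multiple concentrations; normalized data fitted to concentration-effect curves.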
KB-3-1 tox: KB-3-1 parental cell cytotoxicity; 400,000 compounds, 1.4% hits; AID 1347075; KB-3-1 viability, CellTiter-Glo ATP luminescence, 72 h; Potency, µM (doses to about 46.1 µM), hits mostly cytotoxic; also: % is scaled to controls: 0 for no effect and ±100 for the full control effect; nearly all actives have a fitted effect of over 60% in size
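Here the drug-naive KB-3-1 line serves as comparator for MDR sub-line selectivity; cells received compound titrations, 72 h at 37 °C, then CellTiter-Glo readout.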
An asterisk follows results filed as active; ! = a repeat was not active; [ ] = dose if it differs, or a comment. Most compounds without a hit are left out; they make up all but 6.7% or so of the library. Unless noted, calls follow the shape of the dose curve; as a rule, active = well fitted curve in the direction sought with a large enough effect; inconclusive = small, poorly fitted or top-dose-only effect, or another doubt; inactive = no such curve, though single readings can be large; an effect the other way counts as inactive or inconclusive. Potency is read from the fitted curve at half-maximal effect.

Screening C=CCn1c(SCC(=O)N2CCN(c3ccccc3)CC2)nnc1-c1ccco1 returned MCF10A rereplic 9%, PINK1 modulator -3%, SW480 rerep -5%, KB-V1 MDR tox 13µM* and KB-3-1 tox inactive.
`O=C(NCCN1C(=O)S/C(=C\c2ccc(Cl)c([N+](=O)[O-])c2)C1=O)C1=COCCO1` gave MCF10A rereplic 3.7µM*, PINK1 modulator -1%, SW480 rerep -644%, KB-V1 MDR tox inactive and KB-3-1 tox inconclusive.
`O=C(N/N=C/c1cn(-c2ccccc2)nc1-c1cccnc1)c1ccc(F)cc1` gave MCF10A rereplic 3.3µM*, PINK1 modulator 3%, SW480 rerep 3%, KB-V1 MDR tox inactive and KB-3-1 tox inactive.
For O=C(c1ccccc1)c1ccc2nc(Nc3ccccc3Cl)c3nncn3c2c1 the results were PINK1 modulator -1%, KB-V1 MDR tox inactive and KB-3-1 tox inactive.
Screening NS(=O)(=O)c1ccc(CNC(=O)CNC(=O)c2ccc(F)cc2)cc1 returned MCF10A rereplic -2%, PINK1 modulator 2%, SW480 rerep 2%, KB-V1 MDR tox inconclusive and KB-3-1 tox inactive.
`COc1cc(C(C)=O)ccc1Oc1ncnc2c1cnn2-c1ccccc1` gave MCF10A rereplic 9%, PINK1 modulator 11%, SW480 rerep -4%, KB-V1 MDR tox 15µM* and KB-3-1 tox inactive.
For C[C@H](NC(=O)c1nc[nH]c1C(=O)N[C@H](C)c1ccccc1)C(=O)OC(C)(C)C the results were MCF10A rereplic 18%, PINK1 modulator 10%, SW480 rerep -6%, KB-V1 MDR tox inconclusive and KB-3-1 tox inactive.
For CC1(C(=O)NS(=O)(=O)c2cccc(Cl)c2)CCN1C(=O)Cc1cc(F)ccc1F (configuration not stated) the results were PINK1 modulator 1%, KB-V1 MDR tox inactive and KB-3-1 tox inactive.
Screening CNC(=O)CC1C(=O)N(c2ccc(Cl)cc2)C(=S)N1NC(=O)c1cccc(F)c1 (configuration not stated) returned MCF10A rereplic 3%, PINK1 modulator 2%, SW480 rerep -17%, KB-V1 MDR tox inactive and KB-3-1 tox inactive.
`Cc1nc(CN2CCN(C(=O)CC3(c4ccccc4Cl)CC(=O)N(C)C3=O)CC2)cs1` (configuration not stated) gave PINK1 modulator 0%.
`N#CC(CC(=O)c1ccc(Cl)cc1)c1ccccc1` (configuration not stated) gave MCF10A rereplic 1%, PINK1 modulator -2%, SW480 rerep -3%, KB-V1 MDR tox 16µM* and KB-3-1 tox inactive.
`Cc1c(C)c2cc3c(c(C)c2oc1=O)OCN(CCc1ccccc1)C3` gave PINK1 modulator 2%, KB-V1 MDR tox inconclusive and KB-3-1 tox inactive.
Screening COc1cccc(Nc2nc(N)nc(CCl)n2)c1 returned MCF10A rereplic 18µM*, PINK1 modulator 4%, SW480 rerep 15µM*, KB-V1 MDR tox inactive and KB-3-1 tox inactive.
For Cc1ccc(CNc2ncnc3sc(C(=O)N4CCC(N5CCCC(O)C5)CC4)c(C)c23)o1 (configuration not stated) the results were PINK1 modulator 1%.
Screening O=C(O)Cn1ccc2cc(S(=O)(=O)N3CCCCC3)ccc21 returned PINK1 modulator 4%, KB-V1 MDR tox inactive and KB-3-1 tox inactive.
`CCCCNC(=O)c1cc(-c2ccc(OC)cc2)nc2n[nH]c(-c3cccc([N+](=O)[O-])c3)c12` gave PINK1 modulator 9%, KB-V1 MDR tox inactive and KB-3-1 tox inactive.
CC(C)CNC(=O)c1cccc(NC(=O)CCc2ccccc2)c1 was read as MCF10A rereplic -3%, PINK1 modulator -1%, SW480 rerep 1%, KB-V1 MDR tox inactive and KB-3-1 tox inactive.
For Cc1cc(N/N=C/c2ccc(Cl)cc2Cl)nc(NCc2ccccc2)n1 the results were MCF10A rereplic inconclusive, PINK1 modulator 16%, SW480 rerep inconclusive, KB-V1 MDR tox 8.2µM* and KB-3-1 tox inactive.
For CC(=O)Nc1cccc(-c2ccnc3c2CC(C(=O)NCc2cccnc2)O3)c1 (configuration not stated) the results were PINK1 modulator 6%, KB-V1 MDR tox inactive and KB-3-1 tox inconclusive.
For CCOc1cc(CNC(=O)C2CCN(c3nc4ccccc4[nH]3)CC2)cc(OCC)c1OCC the results were PINK1 modulator -1%, KB-V1 MDR tox inactive and KB-3-1 tox inactive.
CC[C@@H]1C(c2ccccc2)=NN(c2ccc(Br)cc2)[C@H]1C(=O)N1CCOC1=O was read as MCF10A rereplic 9.2µM*, PINK1 modulator 0%, SW480 rerep 12%, KB-V1 MDR tox inactive and KB-3-1 tox inactive.
